Among the data in PubChem BioAssay (NCI) are growth values, retold here.

This is part of a sample that, as a whole, favours compounds with a hit. Of some 83,000 tested, about 20% had one in any assay.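 Values shown are percent growth following 48 h exposure of cells in 96-well plates to a single concentration of compound; below 10 was considered active.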 A number with no mark means an inactive call. Calls of active or inactive are those of the source.

The subject of the test is EKVX NSCLC. As to the kind of experiment: NCI-60 one-dose screen, 48 h (100 = growth as untreated, 0 = no growth, -100 = all killed). To be noted: 10 µM unless noted.
For the compound `COC(=O)[C@@H](C)C[C@H](Cc1ccccc1)NC(=O)c1nc([C@@H](C[C@H](C(C)C)N(C)C(=O)[C@@H](NC(=O)[C@H]2CCCN2C)C(C)C)OC(C)=O)sc1C`, the growth was 45.4%.
In the case of `CCCCCSC1C2C(=O)C(Br)=CC13CCNc1c(O)c4c5c(c13)=[N+]2CCC=5C=N4` (configuration not stated) it was -56.1% (active); in that of `CC1=C(CCCOC(=O)CN)C2=C(C)C3(CC3)[C@@](C)(O)C(=O)C2=C1`, 95.8%; in that of `COC(=O)CC[C@H](Cc1ccccc1)NC(=O)c1csc([C@@H](C[C@H](C(C)C)N(C)C(=O)[C@@H](NC(=O)[C@H]2CCCCN2C)C(C)C)OC(C)=O)n1`, 44.1%.
To `COC(=O)CC12CC(NC(=O)c3csc([C@@H](C[C@H](C(C)C)N(C)C(=O)[C@@H](NC(=O)[C@H]4CCCCN4C)C(C)C)OC(C)=O)n3)(C1)C2` belongs 38.6%; to `O=C1CNC(c2ccccc2)c2cc(Cl)ccc2N1` (configuration not stated), 104%.
For `CC1(C)N=C(N)N=C(N)N1c1cccc(CCCCc2ccc(Cl)c(S(=O)(=O)F)c2)c1`, the growth was 51.5%.
Regarding `CC(=O)O[C@H](C[C@H](C(C)C)N(C)C(=O)[C@@H](NC(=O)[C@H]1CCCCN1C)C(C)C)c1nc(C(=O)N[C@@H](Cc2ccccc2)C[C@H](C)C(=O)O)c(C(C)C)s1`, the growth is 39.3%.
Consider `COC(=O)[C@@H](C)C[C@H](Cc1ccccc1)NC(=O)c1csc(CC[C@H](C(C)C)N(C)C(=O)[C@@H](NC(=O)[C@H]2CCCCN2C)C(C)C)n1`, for which the growth is 40.8%.
In the case of `CCOP(=O)(NC[C@H]1O[C@](O)(CO)[C@@H](O)[C@@H]1O)OCC` it was 91.4%; in that of `COc1cc([C@@H]2c3cc4c(cc3[C@H](OC(C)=O)[C@H]3COC(=O)[C@H]23)OCO4)cc(OC)c1OC`, 38.3%.
Take `COC(=O)[C@@H](C)C[C@H](Cc1cn(C)c2ccccc12)NC(=O)c1csc([C@@H](C[C@H](C(C)C)N(C)C(=O)[C@@H](NC(=O)[C@H]2CCCCN2C)C(C)C)OC(C)=O)n1`: the growth is 46.4%.
`CCOC(=O)[C@@H](C)C[C@H](Cc1ccccc1)NC(=O)c1csc([C@@H](C[C@H](C(C)C)N(C)C(=O)[C@@H](NC(=O)[C@H]2CCCCN2C)C(C)(C)C)OC(C)=O)n1`: the growth was 31.5%.
In the case of `CC1=C(CCCNS(C)(=O)=O)C2=C(C)C3(CC3)[C@@](C)(O)C(=O)C2=C1`, the growth is 1.61% (active).
Turning to `COC(=O)[C@@H](C)C[C@H](Cc1ccccc1)NC(=O)c1cccc([C@@H](C[C@H](C(C)C)N(C)C(=O)[C@@H](NC(=O)[C@H]2CCCCN2C)C(C)C)OC(C)=O)n1`, the growth was 34.3%.
To `CNC(=O)Oc1ccc(C(C)(C)C)cc1OC(=O)NC` belongs 82.1%; to `CC1(C)C(C(=O)c2cn(CCCCF)c3ccccc23)C1(C)C`, 88.7%; to `CC(=O)O[C@H](C[C@H](C(C)C)N(C)C(=O)[C@@H](NC(=O)[C@H]1CCCCN1C)C(C)C)c1nc(C(=O)NC2CCC(C(=O)O)CC2)cs1` (some centres not stated), 57.8%.
For `CCCC[C@H](NC(=O)[C@H]1CCCN1C)C(=O)N(C)[C@H](C[C@@H](OC(C)=O)c1nc(C(=O)N[C@@H](Cc2ccccc2)C[C@H](C)C(=O)OCC)cs1)C(C)C`, the growth is 41.3%.
To `CCOC(=O)[C@@H](C)C[C@H](Cc1ccccc1)NC(=O)c1csc([C@@H](C[C@H](C(C)C)N(C)C(=O)CNC(=O)[C@H]2CCCCN2C)OC(C)=O)n1` belongs 34.8%; to `COc1ccc([As]=[As]c2ccc(OC)c(NCS(=O)(=O)O)c2)cc1NCS(=O)(=O)O` (configuration not stated), 0.829% (active).
To `CC1=C(CCCOC(=O)[C@H](N)CC(C)C)C2=C(C)C3(CC3)[C@@](C)(O)C(=O)C2=C1` belongs 35.2%; to `O=[N+]([O-])c1cc(I)cc([N+](=O)[O-])c1`, 99.9%; to `CC(=O)OC[C@]1(C)C=C2C(=O)[C@](C)(O)C3(CC3)C(C)=C2[C@H]1OC(=O)N(C)CCN(C)C(=O)OC(C)(C)C`, -7.18% (active).
With `CC[C@H](C)[C@H](NC(=O)[C@H]1CCCCN1C)C(=O)N(C)[C@H](CCc1nc(C(=O)N[C@@H](Cc2ccccc2)C[C@H](C)C(=O)OC)cs1)C(C)C`, the growth was 47.3%.
In the case of `COc1ccc(Nc2ccc([N+](=O)[O-])cc2[N+](=O)[O-])cc1CN(CCCl)CCCl` it was 70.7%; in that of `COC(=O)CCc1c[nH]c2ccc(N(CCCl)CCCl)cc12`, 96.6%.
In the case of `Nc1c(F)cc(-c2nc3cc(F)ccc3[se]2)cc1F` it was 47.6%; in that of `COC(=O)[C@@]1(C)CC[C@]2(C)CC[C@]3(C)C4=CC=C5C(=CC(=O)C(O)=C5C)[C@]4(C)CC[C@@]3(C)[C@@H]2C1`, -77.8% (active).
In the case of `COC(=O)[C@@H](C)C[C@H](Cc1ccccc1)NC(=O)c1nc([C@@H](C[C@H](C(C)C)N(C)C(=O)[C@@H](NC(=O)[C@H]2CCCCN2C)C(C)C)OC(C)=O)sc1C` it was 33.9%; in that of `CC(=O)O[C@H](C[C@H](C(C)C)N(C)C(=O)[C@@H](NC(=O)[C@H]1CCCN1C)C(C)C)c1nc(C(=O)N[C@@H](Cc2ccccc2)C[C@H](C)C(=O)O)c(C)s1`, 53.7%.
On to `CCOC(=O)[C@@H](C)C[C@H](Cc1ccccc1)NC(=O)c1csc([C@@H](C[C@H](C(C)C)N(C)C(=O)[C@H](CCC(C)C)NC(=O)[C@H]2CCCCN2C)OC(C)=O)n1`, for which the growth was 45.6%.
Regarding `COC(=O)C12CC(NC(=O)c3csc([C@@H](C[C@H](C(C)C)N(C)C(=O)[C@@H](NC(=O)[C@H]4CCCCN4C)C(C)C)OC(C)=O)n3)(C1)C2`, the growth is 44%.
In the case of `Clc1ccc2nnnn2n1` it was 90%; in that of `CC[C@H](C)[C@H](NC(=O)[C@H]1CCCCN1C)C(=O)N(C)[C@H](C[C@@H](O)c1nc(C(=O)N[C@@H](Cc2ccccc2)C[C@H](C)C(=O)O)cs1)C(C)C`, 91.5%; in that of `N#C[S-].[Au+].c1ccc(CN2[CH-]N(Cc3ccccc3)C(c3ccccc3)=C2c2ccccc2)cc1`, 12.6%.
As to `CCCCCCCCCCCCNC(c1ccccc1)C(O)c1ccccc1` (configuration not stated), the growth is 92.6%.
